PubChem BioAssay (NCI)
Compounds without any hit were thinned out: in the full panel of roughly 79,000, 15% have a hit. Active and inactive are the calls of the source. Cut-off read from the data, not from the text of the source: active = growth inhibition above about 70%; inactive = the rest.

Legend:
[1] = NCI Yeast Anticancer Drug Screen. Data for the rad52 strain (AID 147);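 note: 0% = growth of vehicle-treated control cultures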; details: S. cerevisiae rad52 mutant growth inhibition, hits give high values
Outline: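 Growth of repair-deficient yeast cells was compared between compound-treated and vehicle-treated cultures to give percent inhibition.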

[2] = NCI Yeast Anticancer Drug Screen. Data for the wt1 strain (AID 149);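 note: 0% = growth of vehicle-treated wt1 cultures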; details: S. cerevisiae wt1 strain (SPY 50644) growth inhibition, hits give high values
Outline: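 wt1 strain grown with compound or vehicle; inhibition taken from the growth difference.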

[3] = NCI Yeast Anticancer Drug Screen. Data for the rad50EPP+ strain (AID 151);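 note: 0% = growth of vehicle-treated control cultures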; details: S. cerevisiae rad50 mutant strain, hits give high values
Outline: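 Measured: growth inhibition of rad50EPP+ yeast. Reference: vehicle-treated controls. Screen uses strains with defined genetic alterations in DNA damage repair or cell cycle control.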

[4] = NCI Yeast Anticancer Drug Screen. Data for the mgt1 strain (AID 153); details: S. cerevisiae mgt1 mutant growth inhibition, hits give high values
Outline: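 Compounds were applied to mgt1 mutant yeast, and growth was then compared against vehicle-treated control cultures to give percent inhibition.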

[5] = NCI Yeast Anticancer Drug Screen. Data for the rad50 strain (AID 155);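 note: 0% = growth of vehicle-only cultures of the same strain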; details: S. cerevisiae rad50 strain growth inhibition, hits give high values
Outline: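 DNA repair mutant yeast, compound exposure, growth read-out; inhibition is taken relative to vehicle.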

[6] = NCI Yeast Anticancer Drug Screen. Data for the mec2-1 strain (AID 157); details: S. cerevisiae mec2-1 strain, hits give high values
Outline: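 Compounds were applied to mec2-1 yeast cells. Their growth was then compared with that of vehicle-treated cultures to give growth inhibition.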

[7] = NCI Yeast Anticancer Drug Screen. Data for the rad14 strain (AID 159);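 note: 0% = growth of vehicle-treated control cultures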; details: S. cerevisiae rad14 strain growth inhibition, hits give high values
Outline: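 DNA repair-defective yeast, compound-exposed; % growth inhibition derived by comparison with vehicle-treated controls.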

[8] = NCI Yeast Anticancer Drug Screen. Data for the sgs1 mgt1 strain (AID 161);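 note: 0% = growth of cultures given vehicle only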; details: S. cerevisiae sgs1 mgt1 strain, hits give high values
Outline: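 Percent growth inhibition was derived by comparing compound-exposed mutant yeast with vehicle-exposed cultures. The strain carries alterations in DNA damage repair.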

[9] = NCI Yeast Anticancer Drug Screen. Data for the CLN2oe strain (AID 163);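 note: 0% = growth of vehicle-only control cultures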; details: S. cerevisiae CLN2oe strain, hits give high values
Outline: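 Cells of an engineered yeast line with disturbed cell-cycle regulation are treated with compound. Inhibition of growth is then calculated relative to the vehicle-treated reference.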

[10] = NCI Yeast Anticancer Drug Screen. Data for the cln2 rad14 strain (AID 165);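 note: 0% = growth equal to vehicle treated cultures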; details: S. cerevisiae cln2 rad14 strain, hits give high values
Outline: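 Strain: cln2 rad14 yeast, altered in cell cycle control and DNA damage repair. Read-out: growth inhibition vs vehicle.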

[11] = NCI Yeast Anticancer Drug Screen. Data for the bub3 strain (AID 167); details: S. cerevisiae bub3 mutant strain, hits give high values
Outline: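 In this screen, a yeast mutant lacking normal mitotic checkpoint function is challenged with compound. Relative growth versus vehicle gives the inhibition value.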

[12] = NCI Yeast Anticancer Drug Screen. Data for the wt2 strain (AID 169);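 note: 0% = growth of vehicle-treated yeast cultures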; details: S. cerevisiae wt2 strain growth inhibition, hits give high values
Outline: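 Growth of compound-treated yeast is measured and expressed as inhibition relative to vehicle-only controls.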

[13] = NCI Yeast Anticancer Drug Screen. Data for the mlh1 strain (AID 171);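 note: 0% = growth of vehicle-treated control cultures of the same strain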; details: S. cerevisiae mlh1 strain growth inhibition, hits give high values
Outline: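 Test agents were incubated with yeast bearing a defined DNA damage repair or cell cycle control alteration; values are growth inhibition normalised to vehicle-treated cultures.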

[14] = NCI Yeast Anticancer Drug Screen. Data for the sgs1 strain (AID 173);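 note: 0% = growth of vehicle-only control cultures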; details: S. cerevisiae sgs1 mutant, hits give high values
Outline: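 Strain with an altered DNA repair or cell cycle pathway exposed to compound. Growth then measured. Value = inhibition versus vehicle control.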

[15] = NCI Yeast Anticancer Drug Screen. Data for the mlh1 rad18 strain (AID 175); details: S. cerevisiae mlh1 rad18 strain growth inhibition, hits give high values
Outline: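 A repair-deficient yeast strain is exposed to test compound, and growth is scored relative to vehicle-treated controls.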

[16] = NCI Yeast Anticancer Drug Screen. Data for the rad18 strain (AID 177); details: S. cerevisiae rad18 mutant growth inhibition, hits give high values
Outline: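 DNA-repair-defective yeast; compound treatment; growth inhibition scored against vehicle.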

[17] = at 5.0 µM (retest, dose inferred, filed as 0.5)
[18] = at 50.0 µM (retest, dose inferred, filed as 5.0)

Measured: growth inhibition

O=C(O)c1ccccc1-c1ccccc1C(=O)Nc1ccc2c(c1)Cc1ccccc1-2
inactive: [1]; at 1.2 µM 2% | [1]; at 3.7 µM 5% | [1]; at 11.0 µM 12% | [1]; at 33.0 µM 51% | [2]; at 1.2 µM 5% | [2]; at 3.7 µM 7% | [2]; at 11.0 µM 16% | [2]; at 33.0 µM 47% | [3]; at 1.2 µM -2% | [3]; at 3.7 µM 2% | [3]; at 11.0 µM 3% | [3]; at 33.0 µM 10% | [3]; at 100.0 µM 25% | [4]; at 1.2 µM 5% | [4]; at 3.7 µM 7% | [4]; at 11.0 µM 19% | [4]; at 33.0 µM 65% | [5]; at 1.2 µM 6% | [5]; at 3.7 µM 6% | [5]; [17] 0% | [5]; at 11.0 µM 23% | [5]; at 33.0 µM 49% | [5]; [18] 37% | [6]; at 1.2 µM 8% | [6]; at 3.7 µM 14% | [6]; [17] 4% | [6]; at 11.0 µM 22% | [6]; at 33.0 µM 64% | [6]; [18] 23% | [7]; at 1.2 µM 7% | [7]; at 3.7 µM 9% | [7]; at 11.0 µM 21% | [8]; [17] -7% | [8]; [18] 17% | [8]; at 50.0 µM 62.6% | [9]; at 1.2 µM 7% | [9]; at 3.7 µM 10% | [9]; at 11.0 µM 20% | [9]; at 33.0 µM 64% | [10]; [17] -27% | [10]; [18] 46% | [11]; at 1.2 µM 4% | [11]; at 3.7 µM 7% | [11]; [17] -24% | [11]; at 11.0 µM 27% | [11]; at 33.0 µM 67% | [11]; [18] 22% | [12]; at 1.2 µM 3% | [12]; at 3.7 µM 7% | [12]; at 11.0 µM 16% | [12]; at 33.0 µM 59% | [13]; at 1.2 µM 7% | [13]; at 3.7 µM 12% | [13]; at 11.0 µM 22% | [13]; at 33.0 µM 51% | [14]; at 1.2 µM 1% | [14]; at 3.7 µM 6% | [14]; at 11.0 µM 17% | [14]; at 33.0 µM 59% | [15]; [17] 6% | [15]; [18] 54% | [16]; at 1.2 µM 4% | [16]; at 3.7 µM 7% | [16]; at 11.0 µM 17% | [16]; at 33.0 µM 49%
active: [1]; at 100.0 µM 90% | [2]; at 100.0 µM 90% | [4]; at 100.0 µM 98% | [5]; at 50.0 µM 71.2% | [5]; at 100.0 µM 88% | [6]; at 50.0 µM 73.5% | [6]; at 100.0 µM 99% | [7]; at 33.0 µM 71% | [7]; at 100.0 µM 97% | [9]; at 100.0 µM 98% | [10]; at 50.0 µM 92.3% | [11]; at 50.0 µM 83.2% | [11]; at 100.0 µM 96% | [12]; at 100.0 µM 96% | [13]; at 100.0 µM 97% | [14]; at 100.0 µM 94% | [15]; at 50.0 µM 76.5% | [16]; at 100.0 µM 90%
